SENP8 block-1: blocks the human protease SENP8; Q96LD8; purified SENP8, Z-RLRGG-aminoluciferin cleavage, luminescence; inhibition, % at 10 µM; hit rate 1.2% among 330,000; AID 2540; in the data active means inhibition above about 50%
C8 TRAIL sens: sensitizes caspase-8 expressing cells to TRAIL; NB7+C8 cells + TRAIL, ATPlite viability luminescence; inhibition (viability loss, TRAIL sensitization), % at 10 µM; hit rate 1% among 360,000; AID 624354;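 active means compounds causing at least 50% loss of cell viability in the single-dose screen, relative to plate controls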
PPC-1+TRAIL kill: PPC-1 cancer cell killing with TRAIL present; PPC-1 cells + TRAIL, ATPLite viability luminescence; AID 1443; hit rate 0.41% among 220,000; cell killing (% activity), % at 4 µM or 5 µM;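 active means cell killing above 50% in the first pass at 4 µM, then a duplicate retest at 5 µM averaging 50% or more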;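 further: plate controls were cells with TRAIL plus DMSO for no effect and medium-only wells lacking cells for full effect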
SENP7 block: SENP7 protease inhibition | recombinant SENP7, Z-RLRGG-aminoluciferin luminescence, 40 min | hit rate 1.5% among 330,000 | AID 434973 | inhibition, % at 5 µM;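 active means inhibition above about 50% at the single test dose, limit read from the data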;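 further: plate controls were DMSO with enzyme for no effect and no enzyme buffer wells for full effect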
SENP6 inh: inhibitors of human SENP6 protease; inhibition, % at 10 µM; AID 2599; Q9GZR1; Recombinant SENP6 catalytic domain, aminoluciferin luminescence; hit rate 1.8% among 330,000;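 active means inhibition above about 50% at the single tested dose, limit read from the data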;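 further: plate controls were DMSO wells with enzyme for no effect and DMSO wells lacking enzyme for full effect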
Target sequence (Q9GZR1 628-1112 limits assumed): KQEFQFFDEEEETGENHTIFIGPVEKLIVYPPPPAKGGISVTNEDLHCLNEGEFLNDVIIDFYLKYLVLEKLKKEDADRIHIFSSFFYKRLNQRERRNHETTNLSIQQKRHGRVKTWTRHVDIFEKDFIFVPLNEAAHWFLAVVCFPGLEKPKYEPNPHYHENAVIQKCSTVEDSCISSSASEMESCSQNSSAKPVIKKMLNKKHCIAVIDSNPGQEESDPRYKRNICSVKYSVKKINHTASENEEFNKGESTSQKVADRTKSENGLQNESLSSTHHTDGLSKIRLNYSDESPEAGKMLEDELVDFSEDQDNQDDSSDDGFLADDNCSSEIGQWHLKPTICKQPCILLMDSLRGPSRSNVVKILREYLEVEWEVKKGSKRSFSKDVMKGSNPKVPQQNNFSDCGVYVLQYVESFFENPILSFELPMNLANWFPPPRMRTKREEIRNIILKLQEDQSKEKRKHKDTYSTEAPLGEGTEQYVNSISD
SENP8 block-2: SENP8 (human) protease inhibition; hit rate 0.64% among 360,000; recombinant SENP8, Nedd8 substrate fluorescence; Q96LD8; inhibition, % at 20 µM; in the data active means inhibition mostly above about 40%, no sharp cut-off; inactive means mostly below about 27%
SENP8 conf: confirmation of human SENP8 protease inhibitors. shares compounds with SENP7 block. Recombinant SENP8, Z-RLRGG-aminoluciferin luminescence, 60 min. inhibition, % at 12.5 µM. hit rate 40% among 6,200. AID 488912;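 active means mean inhibition across replicates above about 50%, limit read from the data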
SENP6 confirm: human SENP6 inhibition, confirmed | shares compounds with SENP7 block | recombinant SENP6, Z-RLRGG-aminoluciferin luminescence | inhibition, % at 12.5 µM | hit rate 58% among 6,200 | AID 488915
SENP7 confirm: human SENP7 inhibition, confirmed; inhibition, % at 12.5 µM; recombinant SENP7, Z-RLRGG-aminoluciferin luminescence, 40 min; AID 488917; shares compounds with SENP7 block; hit rate 69% among 6,200
Casp3 SENP sel: inhibits human caspase-3 in SENP selectivity test; shares compounds with SENP7 block; purified caspase-3, Z-DEVD-aminoluciferin luminescence, 60 min; inhibition, % at 12.5 µM; hit rate 60% among 6,200;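 active means mean inhibition above about 50%, limit read from the data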;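 further: plate controls were enzyme with DMSO for no effect and wells without caspase-3 for full effect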
Luc interf: counter-screen for SENP inhibitors: luminescence interference | shares compounds with SENP7 block | Pre-incubated SENP8/Z-RLRGG-aminoluciferin, luciferase luminescence interference | inhibition, % at 12.5 µM | hit rate 39% among 6,200;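 active means mean inhibition above about 50% when retested at one dose, limit read from the data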;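 further: plate controls were DMSO wells with completed reaction for no effect and substrate without enzyme for full effect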
* hit, by the source's call; i = inactive; . = no result shown. An excerpt weighted towards active compounds, which were near 3% of everything screened.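 How the source made its calls, unless noted: active means mean inhibition above about 50% in the one-dose retest (limit read from the data); inactive means the rest.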

SMILES	SENP8 block-1	C8 TRAIL sens	PPC-1+TRAIL kill	SENP7 block	SENP6 inh	SENP8 block-2	SENP8 conf	SENP6 confirm	SENP7 confirm	Casp3 SENP sel	Luc interf
Cc1ccc(C(=O)Nc2nnc(-c3ccco3)o2)cc1	-5	34	-3	44	44	28	.	.	.	.	.
CC1CCCCC1N(C)C1CCN(C(=O)CNC(=O)/C=C/c2cccc(Cl)c2)CC1 (centres undefined)	-4	31	.	-13	-6	26	.	.	.	.	.
CSc1cccc(NC(=O)CN(C)S(=O)(=O)c2cnc[nH]2)c1	1	-3	.	5	7	1	.	.	.	.	.
CCC(=O)NCC(c1cccs1)S(=O)(=O)c1ccc(C)cc1 (centres undefined)	-15	2	.	7	1	1	.	.	.	.	.
Cc1ccn2cc(-c3ccc(NC(=O)c4ccco4)cc3)nc2c1	48	45	36	64*	76*	-51	55*	53*	86*	74*	16
OC(c1cc(F)cc(Cl)c1)c1ncc(-c2ccccc2C(F)(F)F)[nH]1 (centres undefined)	.	-1	.	.	.	16	.	.	.	.	.
Cn1cccc1C(=O)NCCc1ccc(Cl)cc1	44	4	.	55*	62*	-2	50	46	82*	72*	58*
O=C(NCCCN1CCCC1=O)C1CCC(CNS(=O)(=O)c2ccc(Cl)cc2)CC1 (centres undefined)	-5	-3	.	-13	-8	18	.	.	.	.	.
Cc1c(/C=C/C(=O)c2ccccc2O)cnn1C	35	-16	2	67*	63*	19	16	55*	81*	49	13
CC(=O)OC(C(=O)n1nc(C)cc1C)c1ccccc1 (centres undefined)	2	-9	30	3	-4	4	.	.	.	.	.
COc1ccc(C(=O)Nc2cccc(C)c2)cc1	78*	48	37	90*	92*	16	84*	86*	99*	92*	85*
Cc1ccc(C(=O)N2c3ccccc3CC2C)o1 (centres undefined)	90*	5	25	94*	85*	30	94*	96*	101*	97*	83*
CCN1CC2([N+](=O)[O-])C=CC(=O)C([N+](=O)[O-])(C1)C2CC(=O)c1ccccc1 (centres undefined)	-1	-11	8	10	4	35	.	.	.	.	.
Clc1ccc2nc(-c3ccccc3)cn2c1	92*	63*	.	97*	95*	-147	4	86*	99*	91*	33
CC1CCCCC1NC(=O)C1CCC(CNc2c(N3CCCCC3)c(=O)c2=O)CC1 (centres undefined)	-13	4	4	-5	-18	22	.	.	.	.	.
Brc1cccc(-c2nc(-c3ccncc3)no2)c1	50	9	13	72*	70*	5	27	54*	64*	59*	26
CCS(=O)(=O)c1ccc2oc(Nc3ccccc3C)nc2c1	69*	-1	9	79*	81*	9	82*	81*	97*	92*	84*
Cc1[nH]n(-c2ccc([N+](=O)[O-])cc2)c(=O)c1C=NCCN1CCN(C(=O)c2ccc(Br)cc2)CC1	49	25	22	88*	64*	31	19	16	12	55*	56*
Oc1c(Br)cc(C2N=C(c3ccccc3)NO2)cc1Br (centres undefined)	81*	-11	2	9	98*	-26	-21	88*	96*	79*	91*
O=C(CSc1ncnc2ccccc12)c1cccs1	8	3	2	56*	-66	2	30	52*	87*	27	7
O=C(Nc1cccnc1)C1CCN(S(=O)(=O)c2ccc(Cl)cc2)CC1	-6	-15	.	6	-16	8	.	.	.	.	.
Cn1c(C(=O)Nc2ccccc2)cc2sccc21	17	2	18	38	53*	9	34	33	68*	36	54*
CCN(CC)C(=O)c1ccc(/C=C/c2c[nH]c3ccccc23)[n+](C)c1	1	3	12	9	1	22	.	.	.	.	.
Cc1ccc(NC(=O)CN(C)S(=O)(=O)c2cccs2)c(Br)c1	-4	27	.	3	-9	7	.	.	.	.	.
COc1ccc(NC(=O)C2=C(C)Nc3nc(CCCO)nn3C2c2ccc(OC)c(OC)c2)cc1 (centres undefined)	3	2	28	12	-9	19	.	.	.	.	.
SMILES	SENP8 block-1	C8 TRAIL sens	PPC-1+TRAIL kill	SENP7 block	SENP6 inh	SENP8 block-2	SENP8 conf	SENP6 confirm	SENP7 confirm	Casp3 SENP sel	Luc interf
COc1cccc(/C=N/Nc2cc(Cl)nc(C)n2)c1O	10	9	26	23	28	-26	.	.	.	.	.
Cc1oc2ccc(OCc3ccccc3Cl)cc2c1C(=O)O	37	4	.	0	62*	20	35	40	51*	55*	22
COc1ccc(CCNC(=O)CCc2cn(C)c3ccccc23)c(OC)c1OC	0	-1	.	-1	5	13	.	.	.	.	.
CN(C)c1ccc(-c2nnc(-c3ccccc3F)o2)cc1	77*	33	.	85*	87*	-393	34	67*	74*	79*	32
O=C(c1cccs1)N1CCc2ccccc21	40	23	19	61*	60*	8	35	38	80*	76*	59*
CN(Cc1ccccc1)C(=O)c1ccc(NC(=O)C2CCCN(C(=O)OC(C)(C)C)C2)cc1 (centres undefined)	-9	10	.	2	-2	22	.	.	.	.	.
COc1ccc(-c2cc(-c3ccc(OC)cc3)c(C#N)c(SC)n2)cc1	2	10	3	1	-33	i	.	.	.	.	.
CN(CCOc1ccccc1)C(=O)C1CCN(C(=O)c2ccc(F)cc2)CC1	0	-13	.	8	0	8	.	.	.	.	.
O=C(OCc1cccc(F)c1)c1cc2ccccc2cc1O	3	1	.	-1	8	-34	.	.	.	.	.
O=C(CCN1C(=O)S/C(=C/c2ccccc2)C1=O)Nc1ccc(C(=O)O)c(O)c1	45	25	.	10	57*	5	60*	55*	74*	32	65*
c1ccc(-c2nc(-c3ccncc3)no2)cc1	58*	-2	-11	80*	82*	18	-30	-1	50	32	-2
CSCCC(c1nc2ccccc2[nH]1)n1c(=O)c(-c2ccco2)nc2ccccc21 (centres undefined)	.	5	.	.	.	-390	.	.	.	.	.
Cc1ccc(CN=C2Nc3ccccc3CS2)cc1	83*	49	34	88*	89*	14	91*	91*	100*	84*	83*
O=C(Nc1ccc2c(c1)OCCO2)C(c1ccccc1)n1c(=O)c(-c2cc3ccccc3[nH]2)nc2ccccc21 (centres undefined)	.	6	.	.	.	-402	.	.	.	.	.
CCC(C)COC(=O)c1ccc(C(=O)O)cc1 (centres undefined)	26	-6	16	2	62*	26	42	45	81*	86*	70*
CCC(=O)Nc1c2c(nn1-c1ccc(F)cc1)CS(=O)(=O)C2	0	1	.	1	7	13	.	.	.	.	.
